“And” between values parts separate entries of the source, which are not always exact repeats. Identical values can stand only once. This is part of a sample that, as a whole, favours compounds with a hit. Of some 83,000 tested, about 20% had one in any assay.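 Assay: single dose, 48 h. Readout: percent growth (0 = no net growth; negative = cell death). Active: <10.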 The source made the active and inactive calls.
Assays:
Test in all cases: NCI-60 one-dose screen, 48 h (100 = growth as untreated, 0 = no growth, -100 = all killed)
SK-MEL-2 melanoma = conditions: 10 µM
EKVX NSCLC = conditions: 10 µM
SN12C renal = conditions: 10 µM
UO-31 renal = conditions: 10 µM
TK-10 renal = conditions: 10 µM unless noted
ACHN renal = conditions: 10 µM
CAKI-1 renal = conditions: 10 µM
CCRF-CEM leukemia = conditions: 10 µM
A498 renal = conditions: 10 µM
HL-60(TB) leukemia = conditions: 10 µM

SMILES	growth (SK-MEL-2 melanoma)	growth (EKVX NSCLC)	growth (SN12C renal)	growth (UO-31 renal)	growth (TK-10 renal)	growth (ACHN renal)	growth (CAKI-1 renal)	growth (CCRF-CEM leukemia)	growth (A498 renal)	growth (HL-60(TB) leukemia)
ClCc1ccc2ccccc2n1	99.4% (inactive)	93.2% (inactive)	86% (inactive)	89.8% (inactive)	113% (inactive)	96.8% (inactive)	58.5% (inactive)	103% (inactive)	–	–
COS(=O)(=O)c1ccccc1	101% (inactive)	112% (inactive)	112% (inactive)	89.5% (inactive)	–	101% (inactive)	104% (inactive)	99.7% (inactive)	112% (inactive)	106% (inactive)
C/C1=C\[C@H](C)C[C@H](C)OC(=O)C[C@H](c2ccc(O)cc2)NC(=O)[C@@H](Cc2c(Br)[nH]c3ccccc23)N(C)C(=O)[C@H](C)NC(=O)[C@@H](C)C1	-67.3% (active)	-23.6% (active)	14.2% (inactive)	-92.1% (active)	–	-18.7% (active)	-43.2% (active)	-21.5% (active)	–	-44% (active)
CS(=N)(=O)CCC(N)C(=O)O (configuration not stated)	107% (inactive)	109% (inactive)	102% (inactive)	95.1% (inactive)	94.1% (inactive)	103% (inactive)	83.2% (inactive)	–	129% (inactive)	–
CN(CCCl)c1ccc(/C=C/C2=[N+](C)c3ccccc3C2(C)C)cc1	46% (inactive)	54.6% (inactive)	1.3% (active)	87.3% (inactive)	54.7% (inactive)	85.2% (inactive)	102% (inactive)	–	66.3% (inactive)	–
COC(C(=O)C(O)C(C)O)C1Cc2cc3cc(OC4CC(OC(C)=O)C(OC5CC(O)C(OC)C(C)O5)C(C)O4)cc(O)c3c(O)c2C(=O)C1OC1CC(OC2CC(OC3CC(C)(O)C(OC(=O)C(C)C)C(C)O3)C(O)C(C)O2)C(O)C(C)O1 (configuration not stated)	-60.7% (active)	-16% (active)	5.41% (active)	-35.2% (active)	20.2% (inactive)	3.27% (active)	17.1% (inactive)	-13.4% (active)	–	–
O=C1C=Cc2ccccc2C1=O	55.3% (inactive)	82.6% (inactive)	92.1% (inactive)	50.3% (inactive)	87.9% (inactive)	46.5% (inactive)	86.2% (inactive)	74.1% (inactive)	–	87.3% (inactive)
[Cl][Hg][c]1ccc(Cl)s1	64.3% (inactive)	-18.7% (active)	34.1% (inactive)	-64.3% (active)	30.9% (inactive)	-80.9% (active)	-53% (active)	-11% (active)	–	-17.2% (active)
O=C(CBr)Nc1ccccc1	97% (inactive)	111% (inactive)	91% (inactive)	84.9% (inactive)	87.4% (inactive)	104% (inactive)	106% (inactive)	14.7% (inactive)	–	–
NC(Cc1ccccc1)c1ccccc1 (configuration not stated)	99.8% (inactive) and 101% (inactive)	103% (inactive) and 112% (inactive)	102% (inactive) and 101% (inactive)	93.6% (inactive) and 69.8% (inactive)	–	105% (inactive) and 101% (inactive)	96.5% (inactive) and 102% (inactive)	110% (inactive) and 90% (inactive)	–	102% (inactive) and 107% (inactive)
O=S(=O)(F)c1ccc(Cl)cc1	124% (inactive)	110% (inactive)	105% (inactive)	91.5% (inactive)	107% (inactive)	111% (inactive)	105% (inactive)	92.7% (inactive)	–	–
O=[N+]([O-])/C=C\c1ccc2c(c1)OCO2	115% (inactive)	96.9% (inactive)	94.2% (inactive)	64.5% (inactive)	87.1% (inactive)	90.4% (inactive)	86.6% (inactive)	92.5% (inactive)	–	–
CC(C)(C)OOC(=O)/C=C\C(=O)OOC(C)(C)C	103% (inactive)	123% (inactive)	97.3% (inactive)	103% (inactive)	–	108% (inactive)	127% (inactive)	96.4% (inactive)	109% (inactive)	74.6% (inactive)
CC/C(=C/c1ccc(OC)cc1OC)[N+](=O)[O-]	34.4% (inactive)	79.9% (inactive)	15.9% (inactive)	28.1% (inactive)	11.1% (inactive)	-43.1% (active)	49.2% (inactive)	–	–	15.7% (inactive)
COC12C(COC(N)=O)C3=C(C(=O)C(C)=C(N)C3=O)N1CC1C2N1C (configuration not stated)	91.4% (inactive)	91.7% (inactive)	46.8% (inactive)	32.7% (inactive)	69.4% (inactive)	10.8% (inactive)	16.6% (inactive)	24.8% (inactive)	–	-23.2% (active)
O=C(O)c1cc(Cc2ccc(O)c(C(=O)O)c2)ccc1O (tested in a mixture with another compound)	-53.3% (active)	73.8% (inactive)	87.1% (inactive)	42.6% (inactive)	–	77% (inactive)	58.4% (inactive)	0.136% (active)	–	21.3% (inactive)
O=[N+]([O-])c1ccc(N(CCO)CCO)c2c1no[n+]2[O-]	-16.3% (active)	-9.06% (active)	-4.84% (active)	7.25% (active)	-13.4% (active)	-12.3% (active)	-11.9% (active)	-38% (active)	-15.6% (active)	-33.1% (active)
COc1ccccc1[As]=[As]c1ccccc1OC (configuration not stated)	-86.9% (active)	-67.7% (active)	-83.3% (active)	-93.1% (active)	–	-96.9% (active)	-86.5% (active)	2.34% (active)	-96.3% (active)	-37.1% (active)
COc1cc(/C=C(/C)[N+](=O)[O-])ccc1O	19.6% (inactive) and 72.1% (inactive)	84.6% (inactive)	27.5% (inactive) and 23.2% (inactive)	-10.8% (active) and -16.8% (active)	-21.2% (active) and 61.7% (inactive)	-39.8% (active) and 16.4% (inactive)	-0.672% (active)	-35% (active)	–	-17.3% (active) and -34.3% (active)
COC(=O)C1C(O)C(C)C(O)C(C)/C=C\C=C(C)C(=O)Nc2c(C)c(OC(C)=O)c3c(c2O)C(=O)C(C)=C2OCOC(=C23)C(C)=CC(C)(O)C(O)C(C)C1O (configuration not stated)	96.2% (inactive)	110% (inactive)	94.9% (inactive)	103% (inactive)	107% (inactive)	85.7% (inactive)	95.5% (inactive)	96.1% (inactive)	–	–
CC[C@@]1(O)C[C@H](OC2CC(N(C)C)C(O)C(C)O2)c2c(cc3c(c2O)C(=O)c2c(O)ccc(O)c2C3=O)[C@H]1C(=O)OC (some centres not stated)	-57.1% (active)	-47.8% (active)	-42.7% (active)	-64.7% (active)	-50.4% (active)	-88.4% (active)	-71.8% (active)	-30.1% (active)	–	-68.9% (active)
CC(C)C1(NC(=O)C2CC3c4cccc5[nH]cc(c45)CC3N(C)C2)OC2(O)C3CCCN3C(=O)C(Cc3ccccc3)N2C1=O (configuration not stated)	107% (inactive)	98.8% (inactive)	99.4% (inactive)	91.3% (inactive)	123% (inactive)	83% (inactive)	110% (inactive)	135% (inactive)	97.5% (inactive)	–
CC(=O)[O][Hg][c]1c(C)c(C)cc(C)c1C	-48.3% (active)	-62.9% (active)	-13.8% (active)	-86.2% (active)	–	34.1% (inactive)	-83.9% (active)	3.85% (active)	101% (inactive)	–
C[C@]12CC[C@H]3[C@@H](CCC4=CC(=O)CC[C@@H]43)[C@@H]1CC[C@@H]2OC(=O)N(CCCl)N=O	27.4% (inactive)	119% (inactive)	23.2% (inactive)	40.8% (inactive)	87.6% (inactive)	13% (inactive)	27.4% (inactive)	11% (inactive)	–	-22.6% (active)
COc1cc(/C=C/[N+](=O)[O-])cc(OC)c1OC	63.6% (inactive)	73.6% (inactive)	30.7% (inactive)	-85.3% (active)	–	-42.2% (active)	-78.2% (active)	–	47.1% (inactive)	–
COc1cc2c(cc1OC)C13CCN4CC5=CCOC6CC(=O)N2C1C6C5CC43 (configuration not stated)	116% (inactive) and 77.5% (inactive)	105% (inactive) and 114% (inactive)	97.3% (inactive) and 91.3% (inactive)	87.9% (inactive) and 92.8% (inactive)	112% (inactive) and 138% (inactive)	99.6% (inactive) and 107% (inactive)	103% (inactive) and 104% (inactive)	100% (inactive) and 76.3% (inactive)	–	–
C/C(=C\c1ccc(Cl)c(Cl)c1)[N+](=O)[O-]	18.1% (inactive) and 95.5% (inactive)	94.6% (inactive)	-43.4% (active) and 101% (inactive)	-84.4% (active) and 97.6% (inactive)	4.82% (active) and 91.4% (inactive)	-70.7% (active) and 105% (inactive)	121% (inactive)	8.59% (active) and 85.4% (inactive)	–	–

From PubChem BioAssay (NCI)
